# From ChEMBL document CHEMBL3988442, “University of Dundee, Small-Polar-MMV Screening Library” (2021)
# The campaign covered roughly 48,000 compounds. About 13,000 (27%) showed an effect of 50% or more. The list shows a part of the results.
# Test system: Wolbachia pipientis
# Experiment: Anti-Wolbachia Cell-Based Screen
# Type: functional
# Set-up: scale not given: in the data most compounds retested in dose-response had high values
# Conditions: 5 µM
row,SMILES,Percent Effect [%]
1,Cc1nc[nH]c1CN1CCN(C(=O)CCC(F)(F)F)[C@H]2CS(=O)(=O)C[C@H]21,0
2,COc1ccc(Cl)cc1CS(=O)(=O)Cc1noc(C)n1,18.18
3,CCCC(=O)N1CCC(C(=O)NCCN2CCC(C)CC2)CC1,2.916
4,Cc1ccc(CC(=O)N2CCOC(c3nc(C(C)(C)C)n[nH]3)C2)cn1 (stereo unspecified),10.27
5,CCc1cnc(N)nc1N(C)CCc1cnn(C)c1,112.4
6,COC(=O)[C@@H](NC(=O)c1coc(COc2cccc(F)c2F)n1)C(C)C,-36.4
7,O=C1NCCCCC1SCc1coc(-c2cccc(F)c2)n1 (stereo unspecified),-23.71
8,CN(Cc1nc(Cc2cccc(C(F)(F)F)c2)no1)C1CCCCC1,113.9
9,Cn1cccc1C(=O)N[C@@H]1CN(S(C)(=O)=O)[C@@H]2COC[C@@H]21,-0.3534
10,CC(C)(C)S(=O)(=O)CCNC1CSCCc2ccccc21 (stereo unspecified),8.355
11,COc1ccc(CC(=O)N2CCCC2Cn2cc(C)cn2)c(OC)c1 (stereo unspecified),126.4
12,Cc1cccc(N2CCc3ncc(CNc4ccccn4)n3CC2)n1.O=C(O)C(F)(F)F.O=C(O)C(F)(F)F,88.27
13,N#Cc1ccc(N2CCC(c3nccn3Cc3cscn3)CC2)nc1,4.95
14,Cc1cc(C(=O)N2C[C@H]3CC[C@@H]2CN(Cc2ccccn2)C3)nc(C)n1,-8.906
15,CNC(=O)c1cccc(NC(=O)CN2CCN(S(C)(=O)=O)CC2)c1,1.111
16,CC(C1CCN(Cc2c(Cl)cncc2Cl)CC1)N1CCOCC1 (stereo unspecified),1.146
17,COc1ccc(N(c2ccccc2)c2ccc(C(=O)O)s2)cc1,119.4
18,Cc1noc(C)c1CS(=O)(=O)CC(=O)N1c2ccccc2CC1C (stereo unspecified),25.49
19,O=C(CCn1cncn1)N1CCC2(CC1)[C@H](O)C[C@@H]2OCCO,-12.21
20,CC(=O)Nc1c(C)noc1/C=C\c1ccc(S(=O)(=O)NC2CC2)cc1,127.5
21,CN(Cc1ccc(-n2cccn2)cc1)c1nc(N)nc2c1CCNCC2,3.985
22,O=C(N[C@@H]1CN(Cc2ccc3cc[nH]c3c2)C[C@H]1O)c1cnccn1,102.1
23,COC(=O)c1cc(C(=O)N2CCOCC2(C)C)n(-c2ccccc2)n1,-5.811
24,CC(C)Nc1ncccc1C(=O)NCc1ccnn1C,-5.174
25,Cc1cc(C2CCC2)nc(N2CCN(Cc3nccn3C)CC2)n1,-10.5
26,CC(C)n1nc(Cn2cccc2)c2c1CN(Cc1ccoc1)C2.O=C(O)C(F)(F)F,-4.933

row,SMILES,Percent Effect [%]
1,CC(C)Cc1cc(C(=O)NC(C)(CO)CO)n(C)n1,11.8
2,CCN(CC)C(=O)C1CCN(C(=O)Nc2cccnc2OC)CC1,6.94
3,Cn1nc(C(=O)N2CCCC(n3cncn3)C2)ccc1=O (stereo unspecified),-5.25
4,CO[C@H]1CN(c2ccccc2)S(=O)(=O)[C@@]12CCN(Cc1ccccc1)C2,88.28
5,CCN(CC)S(=O)(=O)NC(C)C(=O)N(C)C (stereo unspecified),-9.888
6,CNC(=O)C(NC(=O)c1c(C)noc1C)c1ccc(F)c(F)c1 (stereo unspecified),1.933
7,CSc1ncccc1C(=O)N1CCC2(CC1)c1nc[nH]c1CCN2C,9.792
8,O=C(c1cccnc1)N1CCc2onc(CN3CCCC3)c2C1,-1.696
9,COc1cccc(C2C3=C(COC3=O)Nc3[nH]nc(C)c32)c1O (stereo unspecified),0.9958
10,CN(C)C1CCCN(C(=O)NCCC(=O)N2CCCCCC2)C1 (stereo unspecified),0.3491
11,CCOCC(O)CN1CCN(C(=O)c2cccnc2OC)CC1 (stereo unspecified),-8.967
12,O=C(NCc1cccs1)[C@H]1CC[C@@H]2[C@@H](CCN2Cc2ccoc2)O1.O=C(O)C(F)(F)F,94.68
13,Cc1ccccc1CS(=O)(=O)CC(=O)NC1CCCCNC1=O (stereo unspecified),5.447
14,Cn1ccc(NC(=O)CN2C[C@H]3CC[C@@H]2CN(S(C)(=O)=O)C3)n1,4.015
15,Cc1cc(C[C@@H]2COC[C@@H]2NC(=O)Cn2c(=O)oc3ccccc32)on1,-2.365
16,CC(C)C1CN(C(=O)c2csc(CN(C)C)n2)CCC(=O)N1CC1CC1 (stereo unspecified),-2.363
17,Cc1ccc(-c2nnc(NC(=O)c3ccn(C)c(=O)c3)[nH]2)s1,1.444
18,CN(C)C(=O)C1SCCc2ccccc21 (stereo unspecified),-15.52
19,CC(=O)N1CCC2(CC1)[C@@H]1CN(Cc3cccnc3)C[C@@H]1C(=O)N2C,-30.73
20,CC(=O)N[C@@H]1CN(c2nc(C(N)=O)cs2)C[C@H]1c1ccc(C)o1,3.94
21,Cc1nc(C)c(C(=O)NCc2nc3cccc(C)c3n2C)o1,31.6
22,CN1CCN(C2CCN(Cc3nnc(C(C)(C)C)o3)CC2)C1=O,116.2
23,Cc1nc(C)c(C(=O)N2CCCC(n3ccnc3C)C2)s1 (stereo unspecified),110.6
24,O=C1CCN(C(=O)CCc2cc(Br)cs2)CCN1,-5.326
25,Cc1nc(CC(=O)N2CCCC2c2nc(-c3ccccc3)no2)cs1 (stereo unspecified),-0.9344
26,CC(=O)Nc1ccc(CN2CCCC(c3cc4ncccc4[nH]3)C2)cc1 (stereo unspecified),130.8

row,SMILES,Percent Effect [%]
1,CNC(=O)CCCNCc1c(C)nn(CC(C)C)c1N(C)C,0.5097
2,CC(NC(=O)N(C)Cc1cccc(OC(F)F)c1)c1nncn1C (stereo unspecified),-22.06
3,CC(C)c1ccc(CCC(=O)N(C)C2CCN(C)C2=O)cc1 (stereo unspecified),-1.182
4,Cc1ccc(C(=O)N2CCC(n3cc(CO)nn3)CC2)cn1,1.663
5,CC(=O)N1CCOC(CCc2cc(-c3c(C)noc3C)ncn2)C1 (stereo unspecified),154
6,O=C(CO)N1CCCC(c2cc(C(F)(F)F)[nH]n2)C1 (stereo unspecified),144.8
7,CC1c2ncc(Cn3cncn3)n2CCN1CC1CCOCC1.O=C(O)C(F)(F)F (stereo unspecified),55.37
8,Cc1oc(C(=O)O)cc1S(=O)(=O)Nc1cccc(Cl)c1F,105.9
9,Cc1nc(N2CCN(C)CC2)ncc1C(=O)N1CC(C)(C)C(C)(O)C1 (stereo unspecified),-4.468
10,COc1ccc(-c2cc(-c3nc(CN4CCN(C)CC4)no3)[nH]n2)cc1,-0.5802
11,COc1ccc(CC(=O)N2CCN(C)c3ncccc3C2)cc1.O=C(O)C(F)(F)F,1.148
12,COc1ccccc1C(C)Nc1ncc(C(N)=O)cc1Cl (stereo unspecified),2.47
13,CCn1cc(C(=O)NCC(OC)c2cccc(Cl)c2)cn1 (stereo unspecified),4.602
14,Cc1cccc(CN2CCCC(O)(CNCCN3CCCCC3)C2=O)c1 (stereo unspecified),-21.92
15,Cc1nnsc1CN1C[C@@H]2CC[C@H](C1)N(Cc1c(C)noc1C)C2=O,10.64
16,CC1CN(Cc2cccc(CNC3CCCC3)c2)CCO1 (stereo unspecified),2.611
17,CCC1CN(Cc2ccccc2)CCN1Cc1nnc(C2CCC2)o1 (stereo unspecified),7.114
18,COc1nc2c(cc1C(=O)NCCc1nc3ccccc3s1)CCC2,-9.25
19,CCn1ccnc1CN1CCN(C(C)C(=O)N2CCCC2)CC1 (stereo unspecified),111.2
20,O=C1NCC(C(=O)Nc2ncc(Cc3ccccc3)s2)N1 (stereo unspecified),107.9
21,COc1ccccc1CNCc1nn(-c2ccccc2)c2c1CCC2,-29.63
22,CC(C)c1noc(C(C)N2CCN(Cc3ccccc3C#N)CC2)n1 (stereo unspecified),-2.438
23,Cc1ccc2oc(N3CCN(CC(=O)NC(C)C)CC3)nc2c1,0.7244
24,Cc1nc(C)n(CC(=O)N2CCCC(c3nc(C)n4c(C)csc34)C2)n1 (stereo unspecified),71.32
25,Cc1ccc(NC2CCN(C(=O)CCNS(C)(=O)=O)CC2)nn1,-0.08742
26,CCCc1cc(NC2CCc3ncnn3C2)n2ncnc2n1 (stereo unspecified),-15.24

row,SMILES,Percent Effect [%]
1,CCN(Cc1ccncc1)C(=O)C1COc2c(cccc2OC)C1 (stereo unspecified),-5.298
2,O=C(NCCCN1CCN(c2ncccn2)CC1)NCC1CCOC1 (stereo unspecified),1.135
3,NC(=O)[C@H]1CCCN(c2nccc(-c3c[nH]nc3-c3cccnc3)n2)C1,113.5
4,CN(C(=O)CN1CCCC1=O)C1CCCN(C2Cc3ccccc3C2)C1 (stereo unspecified),-3.019
5,Cc1ccnn1CC(=O)N1CCCN(C2Cc3ccccc3C2)CC1,-5.068
6,CN(C(=O)COC1CCCCC1)C1CCN(CC2CCOC2)CC1 (stereo unspecified),-5.016
7,COc1ccc(-c2cccc(CC3(C(=O)O)CCOCC3)c2)cc1,106.8
8,CCc1cc(C(C)Nc2nc(-c3cccnc3)nc3c2CNC3)on1 (stereo unspecified),-7.07
9,Cc1ccc(C(=O)N2CC[C@H]3O[C@@H](c4noc(C)n4)C[C@H]3C2)o1,6.095
10,CCn1cnc(NC(=O)N2CCCC(c3ccccc3)CC2)n1 (stereo unspecified),1.274
11,c1cc2n(n1)CC(CNCc1ccc(OC3CCCCC3)nc1)CN2 (stereo unspecified),-3.239
12,CN(Cc1ccc2c(c1)OCCO2)C(=O)NCCc1cnn(C)c1,10.28
13,CNc1cc2c(nn1)CCN(C(=O)c1ccccc1-n1cccn1)C2,88.38
14,O=C(NCc1cnc2n1CCN(c1ncc(F)cn1)CC2)C1CCC1,15.93
15,O=C(NCCn1nc(-n2cncn2)ccc1=O)c1ccc(F)cc1F,119.8
16,O=C(NCCCn1cncn1)c1ccc(-c2ccco2)[nH]c1=O,2.326
17,Cc1ccc(CN2C[C@H](OCCN(C)C)[C@H]3COC[C@H]32)o1.O=C(O)C(F)(F)F.O=C(O)C(F)(F)F,118.1
18,NC(=O)N1CCC2(CCN(C(=O)c3cccnc3)CC2)C1.O=C(O)C(F)(F)F,118.8
19,Cc1nn(C)cc1-c1cncn1CCc1ccc2c(c1)OCCO2.Cl,107.7
20,Cn1ncc(NC(=O)Cn2ccc(-c3cccc(F)c3)n2)n1,-3.857
21,Cc1cs/c(=N\C(=O)c2c3c(nc4onc(C)c24)CCC3)[nH]1,113
22,CN(C)Cc1cnc2n1CCN(C(=O)Cc1ccc(F)cc1)CC2.O=C(O)C(F)(F)F,-6.028
23,Cc1cc2c(cc1C)OC1(C=C2)CCN(CC(=O)N2CCOCC2)CC1,107.9
